For 14 molecules, growth results are on record in PubChem BioAssay (NCI).

Test systems include SK-MEL-2 melanoma; EKVX NSCLC; UO-31 renal; TK-10 renal; ACHN renal; CAKI-1 renal; A498 renal; CCRF-CEM leukemia; MOLT-4 leukemia.
Holding throughout (assay): NCI-60 one-dose screen, 48 h (100 = growth as untreated, 0 = no growth, -100 = all killed)
What all share (details): 10 µM unless noted

About 83,000 compounds went through this panel and 20% of them were active in at least one assay; those are over-represented in the sample as a whole.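 Each cell line was grown in a 96-well plate and treated with one concentration of compound for 48 hours. Values below 10 were considered active.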 Values without a mark were called inactive. Calls of active or inactive are those of the source.

On to `CCCCCCCCc1ccc(S(=O)(=O)Nc2ccc(CC)cc2C(=O)O)cc1`, for which the growth in the assay on SK-MEL-2 melanoma is 86.7%; with EKVX NSCLC, 90.5%; in the assay on UO-31 renal, 84.8%; with TK-10 renal it was 104%; in the assay with ACHN renal it was 96%; with CAKI-1 renal, 89%. In addition, the growth is 104% in the assay with A498 renal, 77.9% with CCRF-CEM leukemia and 91.1% with MOLT-4 leukemia.

In the case of `CCCCSc1nc(NCCc2c[nH]c3ccccc23)c(C#N)c(-c2ccc(OC)cc2)n1`, the growth with SK-MEL-2 melanoma is 76.6%; in the assay on EKVX NSCLC it was 40.1%; in the assay with UO-31 renal it was 59.3%; in the assay on TK-10 renal it was 102%; in the assay with ACHN renal, 66.6%; in the assay on CAKI-1 renal, 53.6%. The growth is 103% in the assay on A498 renal, 27.8% with CCRF-CEM leukemia and 26.3% with MOLT-4 leukemia.

In the case of `COc1cc(C2CC(c3cc(OC)c(OC)c(OC)c3)=NN2C(C)=O)ccc1OCc1ccc(F)cc1` (stereo unspecified), the growth in the assay on SK-MEL-2 melanoma was 69.5%; with EKVX NSCLC, 59.4%; in the assay with UO-31 renal, 29.7%; with TK-10 renal, 50.5%; in the assay on ACHN renal, 59.2%; with CAKI-1 renal, 53.2%. Moreover, the growth was 59.4% with A498 renal, 59.9% in the assay on CCRF-CEM leukemia and 30.6% in the assay on MOLT-4 leukemia.

For the molecule `COc1ccc(-c2nc(SCC(C)C)nc(NCCc3c[nH]c4ccccc34)c2C#N)cc1`, the growth in the assay on SK-MEL-2 melanoma is 80.9%; with EKVX NSCLC, 40.5%; in the assay with UO-31 renal, 57.2%; with TK-10 renal, 120%; in the assay with ACHN renal it was 69.5%; with A498 renal it was 97.4%. Also, the growth in the assay on CCRF-CEM leukemia is 36.2%; in the assay on MOLT-4 leukemia, 40.4%.

For `CCCCSc1nc(NCCc2c[nH]c3ccccc23)c(C#N)c(-c2ccccc2)n1`, the growth in the assay on SK-MEL-2 melanoma was 74%; with EKVX NSCLC, 32.9%; in the assay with UO-31 renal, 45.5%; in the assay with TK-10 renal, 74.3%; in the assay with ACHN renal it was 43.2%; in the assay on CAKI-1 renal, 35.2%. Further, the growth in the assay with A498 renal was 61.8%; in the assay on CCRF-CEM leukemia, 8.29% (active); in the assay with MOLT-4 leukemia, 13.8%.

With `CC(C)CSc1nc(NCCc2c[nH]c3ccccc23)c(C#N)c(-c2ccc(Cl)cc2)n1`, the growth in the assay with SK-MEL-2 melanoma was 90.1%; with EKVX NSCLC, 46.1%; in the assay with TK-10 renal, 108%; with ACHN renal, 67.4%; in the assay on CAKI-1 renal, 50.1%; in the assay on A498 renal it was 113%. The growth in the assay on CCRF-CEM leukemia was 20.6%; in the assay with MOLT-4 leukemia, 20.8%.

Regarding `CCCSc1nc(NCCc2c[nH]c3ccccc23)c(C#N)c(-c2ccc(OC)cc2)n1`, the growth was 75.5% in the assay on SK-MEL-2 melanoma; 32.5% in the assay on EKVX NSCLC; 41.8% in the assay on UO-31 renal; 82.9% in the assay with TK-10 renal; 64.9% in the assay with ACHN renal; 51% in the assay with CAKI-1 renal. Also, the growth is 61.4% in the assay on A498 renal, 25.7% in the assay with CCRF-CEM leukemia and 26.1% in the assay with MOLT-4 leukemia.

For `CCCSc1nc(NCCc2c[nH]c3ccccc23)c(C#N)c(-c2ccc(F)cc2)n1`, the growth is 92% in the assay with SK-MEL-2 melanoma; 50.8% in the assay with EKVX NSCLC; 68.7% in the assay with UO-31 renal; 91.6% in the assay on TK-10 renal; 59.2% in the assay on ACHN renal; 52.3% in the assay on CAKI-1 renal. For the same molecule, the growth in the assay with A498 renal is 96.8%; in the assay on CCRF-CEM leukemia, 33.6%; with MOLT-4 leukemia, 42.5%.

On to `Cn1cc(-c2cc(N)n3nc(-c4c[nH]c5ccccc45)cc3n2)c2cccnc21`, for which the growth was 64.5% in the assay on SK-MEL-2 melanoma; 85.6% with EKVX NSCLC; 12.2% in the assay with UO-31 renal; 92% with TK-10 renal; 3.49% (active) with ACHN renal; 129% in the assay on A498 renal. For the same molecule, the growth was -21.5% (active) with CCRF-CEM leukemia and -29.4% (active) in the assay with MOLT-4 leukemia.

Regarding `CC(=O)OC[C@@]1(C)C2CC[C@]3(C)C(CC=C4C5CC(C)(C)CC[C@]5(C(=O)Nc5ccc(Br)cc5)CC[C@]43C)[C@@]2(C)C[C@@H](OC(C)=O)[C@@H]1OC(C)=O` (stereo partly specified), the growth in the assay with SK-MEL-2 melanoma is 42.2%; in the assay with EKVX NSCLC it was 32.8%; in the assay with TK-10 renal it was 45.7%; in the assay on ACHN renal, 39%; in the assay with CAKI-1 renal it was 42%; in the assay with A498 renal, 64.3%. Moreover, the growth was 28.7% in the assay with CCRF-CEM leukemia and 38% in the assay on MOLT-4 leukemia.

With `Cc1cc(=O)oc2cc(OCCCCOc3ccc(/C=C/C(=O)Nc4ccccc4N)cc3)ccc12`, the growth was 111% in the assay on SK-MEL-2 melanoma; 60.3% in the assay on EKVX NSCLC; 23.3% with UO-31 renal; 112% with TK-10 renal; 68.2% in the assay on ACHN renal; 59.8% with CAKI-1 renal. The growth with A498 renal is 84.1%; with CCRF-CEM leukemia, 10.9%; with MOLT-4 leukemia, 27.8%.

`COc1cc2c(c(OC)c1OC)C(=O)CC(c1cccc(NC(=O)c3cc(NC(=O)[C@@H](N)CO)ccc3C)c1)O2` (stereo partly specified): the growth in the assay with SK-MEL-2 melanoma is 111%; in the assay with EKVX NSCLC, 108%; in the assay on UO-31 renal it was 92%; in the assay on TK-10 renal it was 105%; in the assay on ACHN renal, 107%; in the assay on A498 renal it was 126%. Further, the growth in the assay with CCRF-CEM leukemia is 102%; in the assay with MOLT-4 leukemia, 114%.

As for `COc1ccc2c(c1)C(=N/N=C(\C)c1ccc(OC)c(S(N)(=O)=O)c1)C(=O)N2`, the growth was 92.6% in the assay with SK-MEL-2 melanoma; 90.3% with EKVX NSCLC; 95.1% in the assay on UO-31 renal; 102% with TK-10 renal; 101% in the assay on ACHN renal; 79.5% in the assay with CAKI-1 renal. For the same molecule, the growth in the assay on A498 renal was 99.5%; in the assay with CCRF-CEM leukemia, 74%; with MOLT-4 leukemia, 94.5%.

Turning to `CC1(C)CC[C@]2(C(=O)Nc3ccc(F)cc3)CC[C@]3(C)C(=CCC4[C@@]5(C)C[C@@H](O)[C@H](O)[C@@](C)(CO)C5CC[C@]43C)C2C1` (stereo partly specified), the growth was 45.9% with SK-MEL-2 melanoma; 32.3% with EKVX NSCLC; 29.8% with UO-31 renal; 58.6% with TK-10 renal; 31.3% in the assay with ACHN renal; 42.7% in the assay on CAKI-1 renal. The growth in the assay on A498 renal was 29.8%; in the assay with CCRF-CEM leukemia, 18.2%; in the assay with MOLT-4 leukemia it was 5% (active).
